# Results: the supplement of paper PMC10681739
# Target: T1, ETS1 (UniProt P14921)
# T1 sequence: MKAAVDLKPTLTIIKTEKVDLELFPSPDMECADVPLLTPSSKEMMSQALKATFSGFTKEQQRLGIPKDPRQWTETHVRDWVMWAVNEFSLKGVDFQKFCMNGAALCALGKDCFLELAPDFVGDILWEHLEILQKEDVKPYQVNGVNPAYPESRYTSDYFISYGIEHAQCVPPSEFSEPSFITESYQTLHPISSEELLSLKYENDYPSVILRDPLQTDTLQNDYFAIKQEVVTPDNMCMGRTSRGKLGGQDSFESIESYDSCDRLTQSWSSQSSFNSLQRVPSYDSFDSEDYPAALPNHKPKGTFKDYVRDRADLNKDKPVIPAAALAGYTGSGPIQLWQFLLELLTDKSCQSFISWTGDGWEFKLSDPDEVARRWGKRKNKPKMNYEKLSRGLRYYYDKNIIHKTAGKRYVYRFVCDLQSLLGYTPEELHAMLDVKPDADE
# Test: ETS1 binding intensity (PBM fluorescence), ETS1 alone (arbitrary fluorescence units); higher = stronger binding
# Conditions: ETS1 concentration 1 nM; RUNX1 concentration 0 nM
# 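Wherever RUNX1 binding intensity (PBM fluorescence), RUNX1 alone is given: Full-length recombinant human RUNX1 bound to double-stranded 36-bp genomic probes on a high-density microarray, scored as Alexa488 fluorescence per spot via anti-RUNX1 antibody, median of four replicate spots.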
row,Sequence,ETS1 binding intensity
1,CAGTCAAGAGGAAATTATAAACCACTGCCTCTTTGA,599
2,GACATCCAGGAAGTGGTGAGAAACCACGTGTGTGTT,1630
3,AGCAGGAAGTATGTTGAAAGTCATAACCACAGCAAA,908
4,GGAGGAAGTGACACCCACCCACTGCCCCCGCAAGGT,962
5,AAATACCAGCCCACTTCCTGTGGCTTTGATCTGCAG,2090
6,AATCCCGGAAACGCGGATTCAGCGGAGCGCGGTGAC,1280
7,GCCGCTGGGTAGGCGGAAGTAGCCGCAGGCATGGCA,5590
8,TCAGGGGAGCGAGCAGGAAGTGGTAAGATTTGATAG,3680
9,TCCCTTACCTTCCTGCTGCCACCAAACCACCAAACC,460
10,CCCACCCTCGCCGGAAGCCGAGCGGTTTCTACATCA,2120
11,TTCAACAAGGTTTTCCTGTGGTTACCCCATGCTTTG,364
12,GGTTCGCGGCTTCCGGGACATTTGTACCGCAGGGGG,960
13,GCCATTAAAGCAGCTTCCTGTGGGCGCGGCGCAGGA,888
14,GACATATCCTGCATTCTCAGAAAAACCACAGGCTAG,391
15,TGCAGCCTATTTCCTCTAACCCGCAGATCCACTATG,536
16,GACAGGAAGTGACCTCAATTTCCCCGGCCACAGAAA,2650
17,AACCCGGAAGTGGACACGGAGCTCGGCTGCGGCTCC,1750
18,CCCCTCCCTGCTTCCTGTGTGGTGAGGGGTGATCAG,2040
19,CAGGCAGGATGTTGACTCAGCTGCCAAGTGGTTTTG,1340
20,TGGCGCTTCCTGTCGCTACCGCTGCGGCCCAGGGCC,819

row,Sequence,ETS1 binding intensity
1,GTGCCTCACCGCTTCCGGCGCTGCGGGATGACGTCA,2390
2,GGTTTCCGGGTGAAAAAAAAAAAAAAAACCACGCCA,461
3,CTCATCAGTCATCCGGCTGGACCGCAGGAGCTCTCC,403
4,TTCAGAAAAAAAGGAAGTGGTAAATTCTTGCTGATT,1890
5,GGGGGCGGAAGTTTCGGTGCATTGTGGGTTCTCCTG,1260
6,GCTCCCTGGACAGGATGTGGTGCCGAGTAAACAGCT,4470
7,AACCTAGAAAAGGAAGCTGCGGTTTTTCAGGGTATG,697
8,CGAAGCCAGGAAATAAGGATAAACCACAGAAAGAAA,1060
9,CAGCACGCAGGAAGCACATGTGGTGGGGCTCTTCCA,674
10,ACAGGAAGAGATATTATATCTCCCTGCGGTTGGTTT,583
11,CGACCGGAACCACTCTGAGGCGCTGCCGCAGACACC,533
12,GACGGGAGCACCGGAAGCGGTCTTTCCCCGAGCGGA,12900
13,TCCTTAATGGTTCCGGCGGCAGGGACCGCAGCGACG,460
14,TCCAGTGCCGCCGCCGGAAAACCGCAGCGGCGGCGG,887
15,TTCTGCTACATCCTGCCCACTCCCTGTGGCTTCCAC,1090
16,ATGGGTACAGGATTTCCTTTTGTGGTGATGAAAATG,697
17,AGCTCTGCCAGGAAGTGAGAACCACAGGCCTCCCCT,1570
18,AGCTGAAGGGCAGGATGTGGTTTCAGCATTCGGTGA,3090
19,CGGTGGCTTCCGGCCCATGGCGGTGGTTGGTGACTC,807
20,CCCCTCGCCCTTCCGCATTGCGGGTTACTTCGGTTG,521

# Target: RUNX1 (UniProt Q01196)
# Test: RUNX1 binding intensity (PBM fluorescence), RUNX1 alone (arbitrary fluorescence units); higher = stronger binding
# Conditions: RUNX1 concentration 2 nM; ETS1 concentration 0 nM
# Method: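 Cooperative gcPBM on 36-bp genomic probes with neighbouring ETS1 and RUNX1 sites. Recombinant human RUNX1 (2 nM) was incubated alone or with ETS1 (25 nM) and detected with anti-RUNX1 antibody plus Alexa488 secondary. Values are medians over 4 replicate spots; the RUNX1+ETS1 data were normalised to the RUNX1-only data. The probes sit in constant array flanks that are not printed.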
# Chain of RUNX1 (Q01196 whole entry): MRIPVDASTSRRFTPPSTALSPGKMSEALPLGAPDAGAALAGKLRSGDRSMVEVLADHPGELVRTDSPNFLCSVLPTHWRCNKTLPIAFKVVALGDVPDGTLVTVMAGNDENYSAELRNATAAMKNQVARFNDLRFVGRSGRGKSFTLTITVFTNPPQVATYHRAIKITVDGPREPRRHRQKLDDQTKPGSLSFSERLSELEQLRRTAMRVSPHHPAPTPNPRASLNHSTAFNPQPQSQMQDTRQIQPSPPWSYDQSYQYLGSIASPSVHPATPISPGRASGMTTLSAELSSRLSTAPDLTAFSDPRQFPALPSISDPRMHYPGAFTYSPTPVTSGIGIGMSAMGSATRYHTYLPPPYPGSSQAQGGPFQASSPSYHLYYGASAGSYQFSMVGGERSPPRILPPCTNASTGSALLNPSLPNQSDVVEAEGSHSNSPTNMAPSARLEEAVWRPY
row,Sequence,RUNX1 binding intensity
1,CAGTCAAGAGGAAATTATAAACCACTGCCTCTTTGA,833
2,GACATCCAGGAAGTGGTGAGAAACCACGTGTGTGTT,747
3,AGCAGGAAGTATGTTGAAAGTCATAACCACAGCAAA,776
4,GGAGGAAGTGACACCCACCCACTGCCCCCGCAAGGT,797
5,AAATACCAGCCCACTTCCTGTGGCTTTGATCTGCAG,855
6,AATCCCGGAAACGCGGATTCAGCGGAGCGCGGTGAC,735
7,GCCGCTGGGTAGGCGGAAGTAGCCGCAGGCATGGCA,760
8,TCAGGGGAGCGAGCAGGAAGTGGTAAGATTTGATAG,696
9,TCCCTTACCTTCCTGCTGCCACCAAACCACCAAACC,2510
10,CCCACCCTCGCCGGAAGCCGAGCGGTTTCTACATCA,1110
11,TTCAACAAGGTTTTCCTGTGGTTACCCCATGCTTTG,1040
12,GGTTCGCGGCTTCCGGGACATTTGTACCGCAGGGGG,759
13,GCCATTAAAGCAGCTTCCTGTGGGCGCGGCGCAGGA,753
14,GACATATCCTGCATTCTCAGAAAAACCACAGGCTAG,1290
15,TGCAGCCTATTTCCTCTAACCCGCAGATCCACTATG,1470
16,GACAGGAAGTGACCTCAATTTCCCCGGCCACAGAAA,809
17,AACCCGGAAGTGGACACGGAGCTCGGCTGCGGCTCC,705
18,CCCCTCCCTGCTTCCTGTGTGGTGAGGGGTGATCAG,782
19,CAGGCAGGATGTTGACTCAGCTGCCAAGTGGTTTTG,719
20,TGGCGCTTCCTGTCGCTACCGCTGCGGCCCAGGGCC,755

row,Sequence,RUNX1 binding intensity
1,GTGCCTCACCGCTTCCGGCGCTGCGGGATGACGTCA,786
2,GGTTTCCGGGTGAAAAAAAAAAAAAAAACCACGCCA,906
3,CTCATCAGTCATCCGGCTGGACCGCAGGAGCTCTCC,933
4,TTCAGAAAAAAAGGAAGTGGTAAATTCTTGCTGATT,775
5,GGGGGCGGAAGTTTCGGTGCATTGTGGGTTCTCCTG,920
6,GCTCCCTGGACAGGATGTGGTGCCGAGTAAACAGCT,645
7,AACCTAGAAAAGGAAGCTGCGGTTTTTCAGGGTATG,8830
8,CGAAGCCAGGAAATAAGGATAAACCACAGAAAGAAA,1260
9,CAGCACGCAGGAAGCACATGTGGTGGGGCTCTTCCA,742
10,ACAGGAAGAGATATTATATCTCCCTGCGGTTGGTTT,904
11,CGACCGGAACCACTCTGAGGCGCTGCCGCAGACACC,919
12,GACGGGAGCACCGGAAGCGGTCTTTCCCCGAGCGGA,736
13,TCCTTAATGGTTCCGGCGGCAGGGACCGCAGCGACG,824
14,TCCAGTGCCGCCGCCGGAAAACCGCAGCGGCGGCGG,5970
15,TTCTGCTACATCCTGCCCACTCCCTGTGGCTTCCAC,1380
16,ATGGGTACAGGATTTCCTTTTGTGGTGATGAAAATG,913
17,AGCTCTGCCAGGAAGTGAGAACCACAGGCCTCCCCT,837
18,AGCTGAAGGGCAGGATGTGGTTTCAGCATTCGGTGA,791
19,CGGTGGCTTCCGGCCCATGGCGGTGGTTGGTGACTC,770
20,CCCCTCGCCCTTCCGCATTGCGGGTTACTTCGGTTG,1900
